# Data from PubChem BioAssay (NCATS).
# Unmarked numbers belong to inactive results. Results filed as inconclusive are left out. Entries that show only a call come without a potency. Calls of active or inactive are those of the source. Unless noted, calls follow the shape of the dose curve; as a rule, active = well fitted curve in the direction sought with a large enough effect; inconclusive = small, poorly fitted or top-dose-only effect, or another doubt; inactive = no such curve, though single readings can be large; an effect the other way counts as inactive or inconclusive.
# How the values were obtained:
# [1] = target: Glucocorticoid receptor (Homo sapiens) (UniProt P04150); test: GR-GFP Redistribution (AID 450;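 active = compounds whose dose series gives a full or clear partial fitted curve of increased nuclear translocation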; also: potency is read from the fitted curve at half-maximal effect); conditions: U2OS GR-GFP nuclear translocation, laser cytometry, 2 h
# Glucocorticoid receptor (Homo sapiens), sequence (P04150 whole entry, looked up, the tested form may be a part): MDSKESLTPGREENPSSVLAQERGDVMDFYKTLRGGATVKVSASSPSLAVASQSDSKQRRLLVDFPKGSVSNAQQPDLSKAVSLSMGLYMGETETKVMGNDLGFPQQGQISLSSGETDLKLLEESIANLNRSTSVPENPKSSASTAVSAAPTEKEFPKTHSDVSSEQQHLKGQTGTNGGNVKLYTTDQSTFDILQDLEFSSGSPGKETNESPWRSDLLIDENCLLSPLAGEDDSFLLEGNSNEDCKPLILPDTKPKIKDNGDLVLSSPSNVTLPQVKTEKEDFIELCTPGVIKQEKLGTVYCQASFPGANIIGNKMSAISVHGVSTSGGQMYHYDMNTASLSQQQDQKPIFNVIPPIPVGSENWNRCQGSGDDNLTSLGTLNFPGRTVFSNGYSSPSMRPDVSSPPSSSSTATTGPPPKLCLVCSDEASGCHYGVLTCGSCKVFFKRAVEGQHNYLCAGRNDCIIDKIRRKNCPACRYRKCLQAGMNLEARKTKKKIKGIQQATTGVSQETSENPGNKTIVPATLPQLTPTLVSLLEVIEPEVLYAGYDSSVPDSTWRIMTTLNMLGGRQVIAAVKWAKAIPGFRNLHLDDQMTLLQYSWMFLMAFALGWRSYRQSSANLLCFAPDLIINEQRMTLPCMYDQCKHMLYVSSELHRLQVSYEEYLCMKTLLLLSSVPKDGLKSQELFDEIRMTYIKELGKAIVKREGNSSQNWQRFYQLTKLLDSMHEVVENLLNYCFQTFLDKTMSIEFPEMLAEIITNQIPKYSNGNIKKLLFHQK
# [2] = target: Glucocorticoid receptor (Homo sapiens) (UniProt P04150); test: GR-EFC Redistribution (AID 451; calls by dose curve; also: potency is read from the fitted curve at half-maximal effect); conditions: CHO-K1 GR-EFC translocation, beta-gal luminescence, 2 h
# Outline: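 Translocation of GR-ED fusion to nuclear EA restores b-gal, read by luminescence after 1 h room-temperature detection. Engineered CHO-K1 biosensor cells, 1,000/well, exposed 2 h at 37 C to titrations up to 46 uM final.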
# [3] = target: Mitogen-activated protein kinase 10 (Mus musculus) (UniProt Q61831); test: JNK3 AlphaScreen Assay (AID 530; active = well fitted curve in either direction with a large enough effect, not every such curve was filed as active;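 also: kinase came from lysate of stimulated human HepG2 cells; signal reports phosphorylation of biotinylated GST-cJun 1-79 at Ser73 with 10 µM ATP; series mostly up to about 57 µM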)
# Outline: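 qHTS titrations with 15 min compound pre-incubation before adding ATP (10 uM final). Read-out: AlphaScreen of Ser73-phosphorylated biotin-GST-cJun using HepG2 lysate JNK3 activated by IL-1β and TNFα.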
# [4] = target: 3',5'-cyclic-AMP phosphodiesterase 4B (Homo sapiens) (UniProt Q07343); test: qHTS Assay for Inhibitors of PDE-IV (AID 607; active = well fitted activation curve with a large enough effect in the main read-out, with a control signal flat, not every such curve was filed as active)
# 3',5'-cyclic-AMP phosphodiesterase 4B (Homo sapiens), sequence (Q07343 whole entry, looked up): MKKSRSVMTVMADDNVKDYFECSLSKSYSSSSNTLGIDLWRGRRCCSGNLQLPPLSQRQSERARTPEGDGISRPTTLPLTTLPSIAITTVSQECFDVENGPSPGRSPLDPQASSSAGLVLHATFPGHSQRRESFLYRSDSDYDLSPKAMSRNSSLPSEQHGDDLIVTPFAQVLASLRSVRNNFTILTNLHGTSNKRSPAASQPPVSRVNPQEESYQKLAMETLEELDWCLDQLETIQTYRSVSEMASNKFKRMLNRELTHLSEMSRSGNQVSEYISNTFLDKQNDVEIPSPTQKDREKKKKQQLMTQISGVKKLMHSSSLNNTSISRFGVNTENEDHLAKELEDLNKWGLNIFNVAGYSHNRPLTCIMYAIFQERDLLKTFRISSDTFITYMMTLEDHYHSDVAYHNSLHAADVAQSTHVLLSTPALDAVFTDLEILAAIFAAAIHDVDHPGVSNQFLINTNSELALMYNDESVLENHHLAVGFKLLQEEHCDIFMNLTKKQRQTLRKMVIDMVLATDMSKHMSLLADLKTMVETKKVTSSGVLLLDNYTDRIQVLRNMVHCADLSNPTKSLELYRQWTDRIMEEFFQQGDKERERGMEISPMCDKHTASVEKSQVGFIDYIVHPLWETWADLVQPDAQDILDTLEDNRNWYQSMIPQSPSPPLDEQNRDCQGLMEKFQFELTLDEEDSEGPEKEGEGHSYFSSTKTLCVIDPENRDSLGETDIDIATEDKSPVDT
# Outline: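 ACTOne HEK293 cells carry a modified cAMP-gated CNG channel and express endogenous PDE4; plated 1000 cells/well, compounds up to 22.9 uM final. Membrane-potential dye fluorescence (ex 535/em 590) was read; parental cells received 10 uM forskolin + 100 uM RO 20-1724.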
# [5] = target: Ubiquitin carboxyl-terminal hydrolase 1 (Homo sapiens) (UniProt O94782); test: Inhibitors of USP1/UAF1: Pilot qHTS (AID 504865); also: nearly all actives have a fitted effect of over 35% in size; also: potency is read from the fitted curve at half-maximal effect
# Ubiquitin carboxyl-terminal hydrolase 1 (Homo sapiens), sequence (O94782 whole entry, looked up): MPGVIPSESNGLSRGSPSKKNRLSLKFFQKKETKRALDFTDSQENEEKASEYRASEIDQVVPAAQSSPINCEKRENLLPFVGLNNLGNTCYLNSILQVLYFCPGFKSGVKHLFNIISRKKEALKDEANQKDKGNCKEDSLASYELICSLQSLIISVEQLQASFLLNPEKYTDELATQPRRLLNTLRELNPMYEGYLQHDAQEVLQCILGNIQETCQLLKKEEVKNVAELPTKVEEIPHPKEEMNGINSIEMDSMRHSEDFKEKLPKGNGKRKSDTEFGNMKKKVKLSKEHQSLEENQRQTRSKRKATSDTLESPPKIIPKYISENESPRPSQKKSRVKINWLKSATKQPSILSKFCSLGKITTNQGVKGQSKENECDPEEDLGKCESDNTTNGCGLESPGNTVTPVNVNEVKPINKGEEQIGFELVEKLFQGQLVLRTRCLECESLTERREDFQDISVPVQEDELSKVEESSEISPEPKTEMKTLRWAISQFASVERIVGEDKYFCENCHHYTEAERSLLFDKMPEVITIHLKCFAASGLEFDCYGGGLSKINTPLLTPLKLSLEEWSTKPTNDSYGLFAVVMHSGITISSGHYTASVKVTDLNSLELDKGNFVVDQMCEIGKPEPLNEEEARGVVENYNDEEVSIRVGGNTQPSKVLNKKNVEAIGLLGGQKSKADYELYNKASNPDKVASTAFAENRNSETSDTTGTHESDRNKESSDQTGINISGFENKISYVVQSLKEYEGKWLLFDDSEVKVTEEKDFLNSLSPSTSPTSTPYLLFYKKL
# Outline: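 Kinetic fluorescence assay: 1nM USP1/UAF1, 15 min compound preincubation, then 150nM Ub-Rho; 480/540 nm.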
# [6] = target: DNA dC->dU-editing enzyme APOBEC-3G (Homo sapiens) (UniProt Q9HC16); test: qHTS for inhibitors of Vif-A3G interactions: Validation (AID 588379)
# DNA dC->dU-editing enzyme APOBEC-3G (Homo sapiens), sequence (Q9HC16 whole entry, looked up): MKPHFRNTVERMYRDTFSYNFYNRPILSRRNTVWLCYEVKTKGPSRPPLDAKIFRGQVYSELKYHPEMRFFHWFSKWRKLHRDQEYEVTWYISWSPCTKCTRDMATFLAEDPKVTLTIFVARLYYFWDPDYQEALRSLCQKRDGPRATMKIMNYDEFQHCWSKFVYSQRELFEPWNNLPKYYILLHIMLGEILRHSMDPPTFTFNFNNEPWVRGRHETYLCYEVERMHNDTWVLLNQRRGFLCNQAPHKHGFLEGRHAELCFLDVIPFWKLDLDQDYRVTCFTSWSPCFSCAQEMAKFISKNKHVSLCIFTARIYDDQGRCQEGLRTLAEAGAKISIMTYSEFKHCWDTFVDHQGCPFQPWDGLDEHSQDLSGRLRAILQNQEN
# Outline: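 Yellow fluorescence (Ex 488, Em 500-530) of Vif-coexpressing HeLa A3G-eYFP cells, scanned by Acumen cytometer, reports blocked A3G degradation. Cells plated at 700/well overnight at 37 deg C before compound addition, then a further overnight compound incubation at 37 deg C.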
# [7] = test system: Zika virus NS2B-NS3 protease; test: Primary screen GU AMC qHTS for Zika virus inhibitors (AID 1347154); also: nearly all actives have a fitted effect of over 70% in size
# Outline: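 Fluorogenic AMC-substrate cleavage by noncovalent NS2B-NS3 protease complex (25 nM, pH 8.0 Tris buffer with Tween 20) followed for 15 minutes at room temperature (~20% conversion). Percent inhibition from ex340/em450 signal change, fitted by 4-parameter Hill equation.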
# [8] = Primary qHTS for small molecule stabilizers of the endoplasmic reticulum resident proteome: Secreted ER Calcium Modulated Protein (SERCaMP) assay (AID 1508630)
# Outline: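 The SH-SY5Y reporter protocol was run at 3 concentrations up to 38.3 uM (primary) or 11 concentrations (follow-up): 16 h compound, 100 nM thapsigargin for 4 h, then extracellular luciferase luminescence.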
# [9] = target: Cytochrome P450 3A4 (Homo sapiens) (UniProt P08684); test: qHTS Assay for Activators of Cytochrome P450 3A4 (AID 885); also: nearly all actives have a fitted effect of over 65% in size
# Cytochrome P450 3A4 (Homo sapiens), sequence (P08684 whole entry, looked up): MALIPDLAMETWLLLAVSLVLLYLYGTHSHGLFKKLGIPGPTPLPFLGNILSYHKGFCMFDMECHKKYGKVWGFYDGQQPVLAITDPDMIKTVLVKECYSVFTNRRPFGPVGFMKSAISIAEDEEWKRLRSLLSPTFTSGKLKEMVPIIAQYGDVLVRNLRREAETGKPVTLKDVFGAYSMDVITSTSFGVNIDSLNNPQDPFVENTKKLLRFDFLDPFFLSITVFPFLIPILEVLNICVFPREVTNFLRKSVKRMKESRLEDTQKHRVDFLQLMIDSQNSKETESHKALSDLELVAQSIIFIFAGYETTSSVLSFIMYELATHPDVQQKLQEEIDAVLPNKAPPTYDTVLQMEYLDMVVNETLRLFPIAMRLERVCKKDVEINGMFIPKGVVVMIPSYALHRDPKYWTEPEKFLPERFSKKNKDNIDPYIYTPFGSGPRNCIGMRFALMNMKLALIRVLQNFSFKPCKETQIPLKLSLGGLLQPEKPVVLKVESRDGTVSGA
# Outline: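 CYP3A4 activity: Luciferin-PPXE O-dealkylation, 25uM substrate, 200mM KPO4, RT throughout. Read-out is luciferase luminescence; higher values reflect activation.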
# [10] = target: Cytochrome P450 2D6 (Homo sapiens) (UniProt P10635); test: qHTS Assay for Inhibitors and Substrates of Cytochrome P450 2D6 (AID 891); also: potency is read from the fitted curve at half-maximal effect; nearly all actives have a fitted effect of over 60% in size
# Cytochrome P450 2D6 (Homo sapiens), sequence (P10635 whole entry, looked up): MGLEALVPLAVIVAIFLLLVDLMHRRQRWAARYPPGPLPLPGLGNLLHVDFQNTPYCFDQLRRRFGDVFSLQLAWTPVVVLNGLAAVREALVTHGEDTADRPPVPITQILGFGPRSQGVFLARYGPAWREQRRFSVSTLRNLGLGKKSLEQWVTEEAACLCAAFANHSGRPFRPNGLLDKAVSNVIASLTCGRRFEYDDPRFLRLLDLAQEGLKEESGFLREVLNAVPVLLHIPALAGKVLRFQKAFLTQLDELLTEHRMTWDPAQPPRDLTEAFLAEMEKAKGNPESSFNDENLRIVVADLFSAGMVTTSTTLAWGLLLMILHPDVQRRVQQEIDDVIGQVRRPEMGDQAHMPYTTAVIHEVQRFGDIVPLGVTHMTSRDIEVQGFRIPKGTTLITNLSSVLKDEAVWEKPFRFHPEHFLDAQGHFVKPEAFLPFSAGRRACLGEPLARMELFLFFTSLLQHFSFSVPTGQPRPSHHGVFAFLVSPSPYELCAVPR
# Outline: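 Luminescent read-out of luciferin formed by 5 nM human CYP2D6 demethylating 30 uM Luciferin-ME EGE (Km level) over 60 min at room temperature after NADPH regeneration addition. Data normalized to full inhibition by 1.43 uM quinidine.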
# [11] = target: Cytochrome P450 1A2 (Homo sapiens) (UniProt P05177); test: p450-cyp1a2 (AID 410; calls by dose curve; also: potency is read from the fitted curve at half-maximal effect)
# Cytochrome P450 1A2 (Homo sapiens), sequence (P05177 whole entry, looked up): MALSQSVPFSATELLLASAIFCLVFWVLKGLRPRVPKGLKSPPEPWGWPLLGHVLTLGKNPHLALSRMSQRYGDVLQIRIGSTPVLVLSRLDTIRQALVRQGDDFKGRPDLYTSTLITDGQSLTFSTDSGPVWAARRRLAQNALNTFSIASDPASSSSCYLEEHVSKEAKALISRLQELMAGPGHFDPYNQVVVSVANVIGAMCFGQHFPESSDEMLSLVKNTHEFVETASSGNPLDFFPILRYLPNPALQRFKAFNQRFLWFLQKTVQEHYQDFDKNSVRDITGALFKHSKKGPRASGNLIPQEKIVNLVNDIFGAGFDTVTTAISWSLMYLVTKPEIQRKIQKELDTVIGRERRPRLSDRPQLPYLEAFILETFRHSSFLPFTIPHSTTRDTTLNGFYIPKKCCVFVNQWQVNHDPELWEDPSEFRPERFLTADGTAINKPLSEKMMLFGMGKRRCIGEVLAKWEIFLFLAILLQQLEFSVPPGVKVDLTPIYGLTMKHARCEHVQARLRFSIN
# Outline: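 Luminescent demethylation readout: Luciferin-ME (100uM, equal to Km) turned over by 20nM CYP1A2 for 60 min at room temperature after NADPH regeneration addition, following 10 min compound preincubation. Normalization used 57 uM furafylline as full inhibition.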
# [12] = target: Cytochrome P450 2C9 (Homo sapiens) (UniProt P11712); test: qHTS Assay for Inhibitors and Substrates of Cytochrome P450 2C9 (AID 883); also: nearly all actives have a fitted effect of over 60% in size
# Cytochrome P450 2C9 (Homo sapiens), sequence (P11712 whole entry, looked up): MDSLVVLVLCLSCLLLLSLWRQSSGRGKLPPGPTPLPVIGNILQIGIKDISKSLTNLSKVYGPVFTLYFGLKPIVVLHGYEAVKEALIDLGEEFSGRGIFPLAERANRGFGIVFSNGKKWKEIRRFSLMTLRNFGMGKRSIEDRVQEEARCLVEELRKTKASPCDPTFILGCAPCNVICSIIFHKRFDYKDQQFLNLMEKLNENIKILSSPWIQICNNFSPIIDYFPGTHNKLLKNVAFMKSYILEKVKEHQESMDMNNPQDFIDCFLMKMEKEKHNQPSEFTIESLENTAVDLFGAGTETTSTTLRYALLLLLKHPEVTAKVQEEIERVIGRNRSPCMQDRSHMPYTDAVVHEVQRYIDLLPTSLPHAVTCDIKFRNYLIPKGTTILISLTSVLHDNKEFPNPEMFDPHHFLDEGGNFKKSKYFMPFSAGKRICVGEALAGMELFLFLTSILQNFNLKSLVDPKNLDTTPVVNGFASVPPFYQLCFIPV
# Outline: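 Turnover of Luciferin-H (100uM, KM) by 10nM human CYP2C9 was measured over 60 min at 37C with NADPH regeneration; inhibitors and some substrates reduce luminescence. Data normalized to sulphaphenazole 57uM.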
# [13] = target: Cytochrome P450 3A4 (Homo sapiens) (UniProt P08684); test: qHTS Assay for Inhibitors and Substrates of Cytochrome P450 3A4 (AID 884); also: nearly all actives have a fitted effect of over 50% in size; also: potency is read from the fitted curve at half-maximal effect
# Outline: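 Luminescent readout of luciferin produced by CYP3A4 (20 nM) dealkylation of Luciferin-PPXE, 25 uM (its KM). NADPH-driven reaction ran 60 min at RT after 10 min compound preincubation; data scaled to 57 uM ketoconazole as 100% inhibition.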
# [14] = target: Guanine nucleotide-binding protein G(i) subunit alpha-1 (Homo sapiens) (UniProt P63096); test: qHTS Assay for Inhibitors of RGS12 GoLoco Motif Activity (Green Fluorophore) (AID 879);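 also: negative values mean loss of peptide binding seen as reduced polarization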
# Outline: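 A drop in FITC polarization marked displacement of the FITC-tagged RGS12 GoLoco peptide (10 nM) from Gαi1 (50 nM). Compounds were incubated 10 min at room temperature in Tris pH 7.5 buffer containing 150 mM NaCl, 0.1 mM GDP and 0.05% NP40; unlabeled peptide titration served as control.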
# [15] = target: Muscarinic acetylcholine receptor M1 (Rattus norvegicus) (UniProt P08482); test: qHTS Assay for Antagonists of Acetylcholine Muscarinic M1 Receptor: Kinetic Measurement of Intracellular Calcium Response (AID 943); also: potency is read from the fitted curve at half-maximal effect; nearly all actives have a fitted effect of over 75% in size
# Outline: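 Antagonism measured as reduction of carbachol-evoked (EC80, 100 nM final) calcium flux in rat M1-CHO cells after 10 min compound exposure. Fluo-4 signal read kinetically; ratio of maximal to basal fluorescence.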
# [16] = target: Pyruvate kinase (Leishmania mexicana) (UniProt Q27686); test: qHTS Validation Assay for Inhibitors of Leishmania Mexicana Pyruvate Kinase (AID 945)
# Outline: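 Luminescent ATP detection (PKLight) after a 1 h room-temperature reaction of 0.2 nM LmPYK E451W mutant with 0.5 mM PEP and 0.1 mM ADP at pH 7.2. Activity is normalized to DMSO-only control wells.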
# [17] = target: Pyruvate kinase PKM (Homo sapiens) (UniProt P14618); test: qHTS Assay for Activators of Human Muscle Pyruvate Kinase (AID 954; active = well fitted curve in the direction sought with a large enough effect, not every such curve was filed as active)
# Outline: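 A coupled luminescent readout tracked ATP made from ADP by purified PKM2. Final conditions included 0.1 nM enzyme, PEP and ADP at 0.5 and 0.1 mM, pH 7.2 imidazole buffer with BSA, and a one-hour room-temperature reaction.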
# [18] = target: Alpha-galactosidase A (Homo sapiens) (UniProt P06280); test: Counterscreen for Glucocerebrosidase Inhibitors: qHTS Assay for Human alpha-Galactosidase at pH 4.5 (AID 992)
# Outline: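 Citrate buffer pH 4.5, Tween-20 0.005%. Enzyme 2 nM, substrate 80 uM, 20 min RT. Stop pH 10. Fluorescence Ex 365/Em 440. AC50 by Hill fit.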
# [19] = target: alpha-glucosidase (Oryza sativa, rice) (UniProt Q653V4); test: Counterscreen for Glucocerebrosidase Inhibitors: qHTS Assay for Rice alpha-Glucosidase at pH 5.0 (AID 997)
# Outline: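 Endpoint fluorogenic assay at pH 5.0: compounds (0.7 nM to 77 uM) titrated against 4 nM rice enzyme and 400 uM 4-MU-alpha-glucoside for 20 min at room temperature; NaOH/glycine stop, read ex 365/em 440 nm, Hill-fitted AC50.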
# [20] = target: Cytochrome P450 2C19 (Homo sapiens) (UniProt P33261); test: qHTS Assay for Inhibitors and Substrates of Cytochrome P450 2C19 (AID 899); also: potency is read from the fitted curve at half-maximal effect; nearly all actives have a fitted effect of over 60% in size
# Outline: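 Reactions contain 5nM enzyme, 10uM Luciferin-H EGE (KM) and 50mM KPO4; compound preincubates 10 min at 37C, NADPH regeneration starts turnover for 60 min. Luminescence after detection reagent gives activity.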
smiles,measurement,setting,value
O=C(c1ccc2c(c1)OCO2)N1CCCCC1,Potency,[1],> 46 µM
same,Potency,[2],> 46 µM
same,Potency,[3],inactive
same,Potency,[4],inactive
same,Potency,[5],inactive
same,Potency,[6],inactive
same,Potency,[7],inactive
same,Potency,[8],inactive
COc1ccc(C(OCCN2CCC[C@@H](C(=O)O)C2)(c2ccc(OC)cc2)c2ccc(OC)cc2)cc1,Potency,[1],> 46 µM
same,Potency,[2],> 46 µM
same,Potency,[3],inactive
same,Potency,[4],inactive
same,Potency,[9],inactive
same,Potency,[6],inactive
same,Potency,[7],inactive
same,Potency,[8],inactive
C[C@@H]1c2ccccc2CN1CC1=NCCN1,Potency,[1],> 46 µM
same,Potency,[2],> 46 µM
same,Potency,[3],inactive
same,Potency,[4],inactive
same,Potency,[9],inactive
same,Potency,[5],50.1 µM (active)
same,Potency,[6],inactive
same,Potency,[7],inactive
same,Potency,[8],inactive
N[C@H](C(=O)O)C1[C@H](C(=O)O)[C@H]1C(=O)O (stereo partly drawn),Potency,[1],> 46 µM
same,Potency,[2],> 46 µM
same,Potency,[3],inactive
same,Potency,[4],inactive
same,Potency,[10],7.94 µM (active)
same,Potency,[5],inactive
same,Potency,[6],inactive
same,Potency,[7],inactive
same,Potency,[8],inactive
CCCn1c(=O)[nH]c2nc(-c3ccc(S(=O)(=O)O)cc3)[nH]c2c1=O,Potency,[11],inactive
same,Potency,[2],> 46 µM
same,Potency,[3],inactive
same,Potency,[12],inactive
same,Potency,[13],inactive
same,Potency,[10],7.94 µM (active)
same,Potency,[5],inactive
same,Potency,[6],inactive
same,Potency,[7],inactive
same,Potency,[8],inactive
COc1ccc(OC)c2c(=S)c3ccccc3[nH]c12,Potency,[11],0.0631 µM (active)
same,Potency,[1],> 46 µM
same,Potency,[2],> 46 µM
same,Potency,[4],inactive
same,Potency,[13],7.94 µM (active)
same,Potency,[9],inactive
same,Potency,[6],inactive
same,Potency,[7],inactive
same,Potency,[8],inactive
CCCCCCCCCCCCCCCC(=O)O[C@H](CC(=O)O)C[N+](C)(C)C,Potency,[1],> 46 µM
same,Potency,[2],> 46 µM
same,Potency,[3],inactive
same,Potency,[4],inactive
same,outcome,[14],inactive
same,Potency,[15],5.62 µM (active)
same,Potency,[16],inactive
same,outcome,[17],inactive
same,outcome,[18],inactive
same,outcome,[19],inactive
same,Potency,[6],inactive
same,Potency,[7],inactive
same,Potency,[8],inactive
NCCCCCCNS(=O)(=O)c1cccc2ccccc12,Potency,[1],> 46 µM
same,Potency,[2],> 46 µM
same,Potency,[3],inactive
same,Potency,[4],inactive
same,Potency,[13],6.31 µM (active)
same,Potency,[9],inactive
same,Potency,[6],inactive
same,Potency,[7],inactive
same,Potency,[8],inactive
Cc1ccc(S(=O)(=O)/C=C\C#N)cc1,Potency,[11],3.98 µM (active)
same,Potency,[1],> 46 µM
same,Potency,[2],> 46 µM
same,Potency,[9],inactive
same,Potency,[20],5.01 µM (active)
same,Potency,[6],inactive
same,Potency,[7],inactive
same,Potency,[8],inactive
